Experimental data as given in PubChem BioAssay (NCATS).
Inconclusive results are not listed. Active and inactive are the calls of the source. Calls follow the shape of the dose curve; as a rule, active = well fitted curve in the direction sought with a large enough effect; inconclusive = small, poorly fitted or top-dose-only effect, or another doubt; inactive = no such curve, though single readings can be large; an effect the other way counts as inactive or inconclusive.

Tests used:
[1] = Quantitative High-Throughput drug screen in 47 multiple myeloma cell lines against the NCATS MIPE library collection: INA6_PLB cell viability assay (AID 1918965; also: nearly all actives have a fitted effect of over 55% in size)
Method in brief: (§1)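 Steps: seed 500 cells per well; pin-transfer MIPE 4.0 library; incubate 48 h at 37C, 5% CO2, humidified; add CellTiter-Glo, 5 min room temperature; read luminescence.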

[2] = Quantitative High-Throughput drug screen in 47 multiple myeloma cell lines against the NCATS MIPE library collection: JJN3_DSMZ cell viability assay (AID 1918966; also: nearly all actives have a fitted effect of over 50% in size)
Method in brief: (§2)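 We plated 500 myeloma cells per well, pinned in MIPE 4.0 compounds, and incubated for 48 hours at 37C. ATP was then quantified with CellTiter-Glo, with DMSO and media-only wells defining 100% and 0%.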

[3] = Quantitative High-Throughput drug screen in 47 multiple myeloma cell lines against the NCATS MIPE library collection: H1112_PLB cell viability assay (AID 1918967; also: nearly all actives have a fitted effect of over 30% in size)
Method in brief: as §2

[4] = Quantitative High-Throughput drug screen in 47 multiple myeloma cell lines against the NCATS MIPE library collection: KMS27_JCRB cell viability assay (AID 1918970); conditions: KMS27 myeloma cells, CellTiter-Glo ATP viability, 48 h; viability (% of DMSO): at 45.8 µM (top of the series); also: nearly all actives have a fitted effect of over 30% in size
Method in brief: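 Each line is seeded at 500 cells per well and treated with library compounds for 48 hours under 37 °C, 5% CO2. CellTiter-Glo is then added for 5 min at room temperature before median relative luminescence is recorded.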

[5] = Quantitative High-Throughput drug screen in 47 multiple myeloma cell lines against the NCATS MIPE library collection: KMS12BM_JCRB cell viability assay (AID 1918971); also: nearly all actives have a fitted effect of over 35% in size
Method in brief: (§3)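 Approved and investigational drugs from MIPE 4.0 were added by pin tool to 500 cells per well. After 48 hours at 37C, ATP-based CellTiter-Glo luminescence indicated remaining viability.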

[6] = Quantitative High-Throughput drug screen in 47 multiple myeloma cell lines against the NCATS MIPE library collection: KMS12PE_JCRB cell viability assay (AID 1918972); also: nearly all actives have a fitted effect of over 30% in size
Method in brief: as §1

[7] = Quantitative High-Throughput drug screen in 47 multiple myeloma cell lines against the NCATS MIPE library collection: KMS20_JCRB cell viability assay (AID 1918973); also: nearly all actives have a fitted effect of over 45% in size
Method in brief: as §2

[8] = Quantitative High-Throughput drug screen in 47 multiple myeloma cell lines against the NCATS MIPE library collection: OCIMY1_PLB cell viability assay (AID 1918979); also: nearly all actives have a fitted effect of over 35% in size
Method in brief: (§4)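 Inhibition of viability over 48 h was scored by ATP content (CellTiter-Glo) in 500-cell wells. Zero and full viability were defined by media-only and DMSO-only wells.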

[9] = Quantitative High-Throughput drug screen in 47 multiple myeloma cell lines against the NCATS MIPE library collection: MM1S_ATCC cell viability assay (AID 1918980); also: nearly all actives have a fitted effect of over 45% in size
Method in brief: as §4

[10] = Quantitative High-Throughput drug screen in 47 multiple myeloma cell lines against the NCATS MIPE library collection: MM1R_ATCC cell viability assay (AID 1918981); also: nearly all actives have a fitted effect of over 35% in size
Method in brief: as §4

[11] = Quantitative High-Throughput drug screen in 47 multiple myeloma cell lines against the NCATS MIPE library collection: Karpas25_ECACC cell viability assay (AID 1918968; also: nearly all actives have a fitted effect of over 35% in size)
Method in brief: as §2

[12] = Quantitative High-Throughput drug screen in 47 multiple myeloma cell lines against the NCATS MIPE library collection: KMS21BM_JCRB cell viability assay (AID 1918974); conditions: ATP luminescence, 48 h; viability: at 45.8 µM (top of the series)
Method in brief: as §2

[13] = Quantitative High-Throughput drug screen in 47 multiple myeloma cell lines against the NCATS MIPE library collection: KMS26_JCRB cell viability assay (AID 1918975); also: nearly all actives have a fitted effect of over 45% in size
Method in brief: as §3

[14] = Quantitative High-Throughput drug screen in 47 multiple myeloma cell lines against the NCATS MIPE library collection: MMM1_PLB cell viability assay (AID 1918976); also: nearly all actives have a fitted effect of over 35% in size
Method in brief: as §4

[15] = Quantitative High-Throughput drug screen in 47 multiple myeloma cell lines against the NCATS MIPE library collection: MOLP8_DSMZ cell viability assay (AID 1918977); also: nearly all actives have a fitted effect of over 45% in size
Method in brief: as §4

[16] = Quantitative High-Throughput drug screen in 47 multiple myeloma cell lines against the NCATS MIPE library collection: LP1_DSMZ cell viability assay (AID 1918982); also: nearly all actives have a fitted effect of over 35% in size
Method in brief: as §4

[17] = Quantitative High-Throughput drug screen in 47 multiple myeloma cell lines against the NCATS MIPE library collection: KMS28PE_JCRB cell viability assay (AID 1918983); also: nearly all actives have a fitted effect of over 35% in size
Method in brief: as §4

[18] = Quantitative High-Throughput drug screen in 47 multiple myeloma cell lines against the NCATS MIPE library collection: L363_DSMZ cell viability assay (AID 1918984); conditions: L363 myeloma viability, CellTiter-Glo ATP luminescence, 48 h; viability (% of control): at 45.8 µM (top of the series); also: nearly all actives have a fitted effect of over 40% in size
Method in brief: as §4

[19] = Quantitative High-Throughput drug screen in 47 multiple myeloma cell lines against the NCATS MIPE library collection: NCIH929_DSMZ cell viability assay (AID 1918978); also: nearly all actives have a fitted effect of over 35% in size
Method in brief: as §4

[20] = Quantitative High-Throughput drug screen in 47 multiple myeloma cell lines against the NCATS MIPE library collection: KMS34_JCRB cell viability assay (AID 1918985); also: nearly all actives have a fitted effect of over 40% in size
Method in brief: as §4

Measured: Potency
Potency is read from the fitted curve at half-maximal effect.

C=CC[N+]1([C@H]2C[C@H]3[C@@H]4CC[C@H]5C[C@H](O)[C@@H](N6CCOCC6)C[C@]5(C)[C@@H]4CC[C@]3(C)[C@H]2OC(C)=O)CCCC1
inactive: [1] | [3] | [4] | [5] | [6] | [7] | [8] | [10]
active: [2] 0.0053 µM | [9] 18.7 µM

CNC(=O)c1cc(Oc2ccc(NC(=O)Nc3ccc(Cl)c(C(F)(F)F)c3)c(F)c2)ccn1
active: [1] 5.9 µM | [2] 29.6 µM | [11] 2.64 µM | [4] 7.43 µM | [5] 18.7 µM | [6] 4.69 µM | [12] 2.96 µM | [13] 23.5 µM | [14] 8.33 µM | [15] 13.2 µM | [8] 23.5 µM | [9] 2.09 µM | [10] 20.9 µM | [16] 16.6 µM | [17] 20.9 µM | [18] 6.62 µM

c1cc(OCCN2CCCCC2)cc(-c2n[nH]c3ccc(-c4ncn[nH]4)cc23)c1
active: [1] 6.62 µM | [2] 11.8 µM | [11] 14.8 µM | [4] 18.7 µM | [6] 23.5 µM | [7] 18.7 µM | [12] 3.72 µM | [19] 8.33 µM | [10] 26.4 µM | [17] 16.6 µM | [20] 20.9 µM

CCOc1ccccc1N=Nc1c(C)[nH]n(-c2nc(-c3ccccc3)cs2)c1=O
inactive: [1] | [12] | [20]
active: [2] 10.5 µM | [11] 1.66 µM | [4] 9.35 µM | [5] 16.6 µM | [6] 18.7 µM | [13] 4.18 µM | [14] 8.33 µM | [19] 0.264 µM | [10] 3.32 µM

Cc1ccc(NC(=O)c2ccc(CN3CCN(C)CC3)cc2)cc1Nc1nc(-c2cccnc2)cs1
active: [1] 5.26 µM | [2] 16.6 µM | [11] 5.9 µM | [4] 20.9 µM | [5] 23.5 µM | [6] 18.7 µM | [19] 23.5 µM | [10] 20.9 µM | [17] 16.6 µM | [18] 9.35 µM

COc1nc(C)cnc1NS(=O)(=O)c1cccnc1-c1ccc(-c2nnco2)cc1
inactive: [1] | [3] | [4] | [6] | [19] | [8] | [9] | [10] | [16] | [18]
active: [2] 1.87 µM

CN1CCc2c(n(Cc3ccc(C(=O)NO)cc3)c3ccccc23)C1
active: [1] 4.69 µM | [2] 16.6 µM | [11] 16.6 µM | [4] 0.743 µM | [5] 18.7 µM | [13] 14.8 µM | [14] 14.8 µM | [15] 18.7 µM | [19] 16.6 µM | [8] 18.7 µM | [9] 16.6 µM | [10] 18.7 µM | [17] 14.8 µM | [20] 16.6 µM

Nc1ncnc2c1c(-c1cccc(OCc3ccccc3)c1)cn2C1CC(CN2CCC2)C1 (centres undefined)
active: [1] 20.9 µM | [2] 4.69 µM | [11] 1.18 µM | [4] 1.87 µM | [6] 16.6 µM | [7] 3.72 µM | [13] 4.69 µM | [14] 2.96 µM | [19] 0.418 µM | [10] 4.69 µM | [17] 3.32 µM | [18] 1.87 µM

O=C(CO)N1CCC(c2[nH]nc(-c3ccc(Cl)cc3)c2-c2ccncn2)CC1
active: [1] 11.8 µM | [2] 1.66 µM | [5] 0.935 µM | [9] 20.9 µM | [10] 0.662 µM | [17] 0.332 µM
not listed: [4] | [7] | [12] | [14] | [18]
inactive: all other assays above

O=C(Nc1cccc(Cl)c1)Nc1ncc(CCNc2ncnc3ccsc23)s1
active: [1] 7.43 µM | [2] 5.26 µM | [3] 0.0833 µM | [11] 18.7 µM | [5] 6.62 µM | [6] 0.662 µM | [13] 2.64 µM | [14] 16.6 µM | [15] 3.72 µM | [19] 7.43 µM | [8] 5.9 µM | [9] 16.6 µM | [10] 5.9 µM | [17] 5.9 µM | [20] 6.62 µM

CCC[C@H](Nc1nc(-c2ccc(NC(=O)NCC)c(OC)c2)ncc1C)c1cccnc1
active: [1] 0.001 µM | [2] 0.0235 µM | [3] 0.0047 µM | [4] 0.001 µM | [13] 0.0209 µM | [14] 0.0209 µM | [15] 0.0662 µM | [19] 0.0074 µM | [9] 0.0209 µM | [10] 0.0187 µM | [16] 0.0187 µM | [17] 0.0148 µM | [20] 0.0059 µM

N#CC(=C1Nc2ccccc2S1)c1ccnc(OCc2ccc(CN3CCOCC3)cc2)n1
active: [1] 5.26 µM | [2] 2.09 µM | [11] 0.235 µM | [4] 0.0264 µM | [5] 26.4 µM | [6] 0.059 µM | [12] 0.0264 µM | [13] 20.9 µM | [14] 14.8 µM | [19] 4.69 µM | [9] 1.48 µM | [10] 14.8 µM | [16] 20.9 µM | [18] 0.0372 µM | [20] 18.7 µM
